# Shown are actives, neighbours in structure and some others; about 3.5% of the full set was active somewhere.
# MITF inh: blocks human microphthalmia-associated transcription factor; inhibition, % at 2.6 µM; hit rate 0.91% among 650,000; AlphaScreen MITF homodimerization, bead proximity signal; in the data active = inhibition above about 50%;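 note: 0% = vehicle wells with protein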
# GPR151 activ: human GPR151 activation; Q8TDV0; PathHunter beta-arrestin GPR151 cells, luminescence; activation, % at 11.2 µM; hit rate 1% among 650,000; AID 1508602; in the data active = activation above about 4.9%;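 note: 0% = median of compound wells and 100% = cells with positive control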
# Target sequence (Q8TDV0 whole entry, looked up): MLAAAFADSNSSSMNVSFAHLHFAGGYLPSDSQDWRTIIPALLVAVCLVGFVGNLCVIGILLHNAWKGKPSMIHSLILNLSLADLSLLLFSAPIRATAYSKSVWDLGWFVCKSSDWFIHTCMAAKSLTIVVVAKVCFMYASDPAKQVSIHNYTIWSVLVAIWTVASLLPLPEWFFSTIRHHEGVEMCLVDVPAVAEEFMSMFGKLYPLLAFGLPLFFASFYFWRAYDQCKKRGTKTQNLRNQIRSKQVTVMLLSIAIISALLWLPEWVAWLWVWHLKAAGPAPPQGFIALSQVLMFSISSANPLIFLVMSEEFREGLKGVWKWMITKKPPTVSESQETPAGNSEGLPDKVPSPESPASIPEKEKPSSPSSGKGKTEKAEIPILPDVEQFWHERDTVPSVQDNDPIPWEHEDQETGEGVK
# FBW7 activator: activators of human E3 ligase FBW7 | hit rate 0.13% among 650,000 | normalized activity (activation), % at 26.1 µM | AlphaScreen FBW7–phospho-cyclin E peptide binding, activator screen | Q969H0; in the data active = normalized activity above about 1.9%;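 note: purified mutant Fbw7 with reduced substrate affinity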
# TEAD-YAP inh: TEAD-YAP interaction inhibition; HEK-TIYL cells, TEAD-Gal4/YAP UAS-luciferase luminescence; inhibition, % at 9.12 µM; hit rate 1.4% among 640,000; AID 1259422; in the data active = inhibition above about 32%;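 note: 0% = median of test compound wells and 100% = reference inhibitor wells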
# Numbers without * were called inactive; ! = repeats disagree.
SMILES,MITF inh,GPR151 activ,FBW7 activator,TEAD-YAP inh
COc1cc2nc(Oc3ccccc3)nc(NCc3cccc(C(F)(F)F)c3)c2cc1OC,-2,2,0,47*
COc1ccc(-c2noc(C3CCCN(C(=O)c4c(OC)cccc4OC)C3)n2)cc1 (stereo not drawn),-4,1,0,47*
COc1cc2oc(=O)cc(C)c2cc1OC,6,0,0,5
CC(=O)NNC(=O)CSc1nc(CCc2ccccc2)nc2sc3c(c12)CCCC3,-5,2,0,4
O=NN(CCc1ccncc1)c1ccc(OCc2ccccc2)cc1,1,0,0,38*
CCCNc1ccc2ncc(-c3ccc(N4CCOCC4)cc3)n2n1,8,0,0,10
CCOC(=O)c1c(C)[nH]c(C(=O)N/N=C\c2ccc([N+](=O)[O-])cc2)c1C,5,-1,0,41*
O=C(O)C1C2CCC(O2)C1C(=O)Nc1ccc2c(c1)OCCO2 (stereo not drawn),5,-1,0,8
Cc1ccn2cc(-c3ccc4ccccc4c3)nc2c1,-5,-6,0,63*
O=S1(=O)C=CC(Nc2cccc3ccccc23)C1 (stereo not drawn),-8,-1,0,33*
NC(=O)c1ccc(-c2nc(NCc3nc4ccccc4[nH]3)c3ncn(-c4ccsc4)c3n2)cc1,18,1,0,83*
Cc1cccc(NC(=O)C(C)N2Cc3ccccc3C2=O)n1 (stereo not drawn),5,2,0,5
COc1ccc(NC(=O)c2ccc3c(c2)OCCO3)cc1,-3,-5,0,75*
Cn1ncc(Cl)c1C(=O)Nc1ccc2nc(NC(=O)C3CCCCC3)sc2c1,11,0,0,57*
Nc1nonc1C(=O)N/N=C/c1ccccc1O,63*,-3,0,2
CC(=O)Nc1ccc(Nc2nc(Nc3ccncn3)nc3c2ncn3C(C)C)cc1,4,-1,0,-9
Cc1ccc(Nc2c(Cl)c(Cl)nc(Cl)c2C(F)(F)F)cc1,13,0,0,67*
CN=c1scc(-c2ccccc2F)n1/N=C/c1ccsc1,16,-8,0,99*
O=C(CCSCCc1ccccn1)Nc1cccc([N+](=O)[O-])c1,4,0,0,-2
CC1(Cc2ccccc2)C(=O)Nc2ccc(-c3cccnc3)cc21 (stereo not drawn),8,0,0,18
COC(=O)c1[nH]c2c(c1C)C(=O)CC(c1ccccc1Cl)C2 (stereo not drawn),20,0,0,52*
O=C(Nc1ccc2c(c1)OC(F)(F)O2)c1cc([N+](=O)[O-])ccc1Cl,5,0,0,68*
Cc1cncc(NC(=O)c2cc(N3CCOCC3)cc(-n3cc(NC(=O)Cc4ccccc4)cn3)c2)c1,17,0,0,40*
CC(C)C(=O)NC(c1ccccc1)c1ccc2cccnc2c1O (stereo not drawn),28,-1,-1,90*
O=C1NC(=Nc2ccc(O)cc2)S/C1=C\c1ccc(F)cc1,18,-2,0,32*
SMILES,MITF inh,GPR151 activ,FBW7 activator,TEAD-YAP inh
N#CCSc1ccc2nnc(-c3ccccn3)n2n1,7,0,3.8*,-8
CCOC(=O)N1CCc2c(sc(NC(=O)/C=C/c3ccccc3)c2C(N)=O)C1,7,-2,0,40*
N#Cc1c(NC(=O)CCn2cnc3ccccc3c2=O)sc2c1CCC2,7,-2,0,8
OCCNc1nc(Nc2ccncn2)nc2c1ncn2C1CCCCC1,15,-1,0,-27
C/C(=N\NC(=O)c1nnn(-c2nonc2N)c1-c1ccc([N+](=O)[O-])cc1)c1ccccc1O,-26,1,0,9
O=C(c1csc(-c2cc3ccccc3[nH]2)n1)N1CCc2ccccc21,1,0,0,40*
Cc1ccc(-n2ncc3c(NC4CCCC4)ncnc32)cc1,-8,-1,0,37*
CCOc1ccc(Nc2nc(-c3cc(OC)c(OC)c(OC)c3)nc3ccccc23)cc1,1,0,0,40*
O=c1cc(-c2ccc(O)c(O)c2)oc2cc(O)c(C3OC(CO)C(O)C(O)C3O)c(O)c12 (stereo not drawn),74*,-1,0,3
O=C(Nc1ccc2ncccc2c1)c1ncoc1-c1ccccc1C(F)(F)F,7,-1,1,-31
CN1CCN(c2ccc(-c3nc(NCc4cccnc4)c4ncn(-c5ccsc5)c4n3)cc2)CC1,32,-3,0,36*
O=C(COc1ccccc1)N/N=C\c1ccc(O)cc1,14,-1,2.1*,7
C/C(=N\NC(=O)c1nnn(-c2nonc2N)c1-c1ccccc1)c1ccc(O)cc1,1,2,0,13
OC1CCN(c2cccc(-c3ccnc(Nc4ccc(-n5ccnn5)cc4)n3)c2)CC1,-3,0,0,37*
Cc1ccc(OCC(=O)c2ccc(O)cc2O)cc1,2,-7,0,-4
O=[N+]([O-])c1ccc(N/N=C/c2cccc(O)c2O)c(S(=O)(=O)N2CCOCC2)c1,-36,0,-1,-19
CNC(=O)c1ccccc1Nc1cc(NC(=O)Cc2cccc(F)c2)ncc1C(F)(F)F,-5,-2,1,72*
COc1ccccc1NCC(=O)N/N=C/c1ccccc1O,11,0,0,1
O=C(CC1C(=O)NCCN1C1Cc2ccccc2C1)NCCc1cccs1 (stereo not drawn),-10,2,0,4
COC(=O)C1=CN(Cc2ccc(Cl)cc2)C=C(C(=O)OC)C1c1ccc(OC)c(OCc2ccccc2)c1,-13,-2,0,55*
c1ccc(CN2CCC(c3ccncc3)CC2)nc1,9,0,0,3
O=C(N/N=C/c1ccc(O)cc1O)C(=O)N/N=C/c1ccc(O)cc1O,99*,-2,-1,5
COc1ccc(CNc2ccnc3c(-c4cccc(C(=O)NCCN(C)C)c4)cnn23)cc1,1,-1,0,-52
c1ccc(CNc2ccnc(N3CCN(c4ccccn4)CC3)n2)cc1,9,0,0,-2
Ic1ccc(-c2cn3c(n2)sc2ccccc23)cc1,14,1,1,-38
SMILES,MITF inh,GPR151 activ,FBW7 activator,TEAD-YAP inh
N/C(=N\O)c1ccc(NC(=O)c2ccccn2)cc1,3,-5,0,32*
Oc1c(C(Nc2ccccn2)c2cccc(F)c2)ccc2cccnc12 (stereo not drawn),0,0,0,21
O=C1COc2ccc(C(=O)O)cc2N1,9,0,0,7
Nn1c[n+](CC(=O)c2ccc(Cl)cc2)c2ccccc21,-192,0,1,-8
COc1cc2nc(Nc3ccnn3C)nc(Nc3cc(OC)c(OC)c(OC)c3)c2cc1OC,8,1,0,64*
Cc1ccc(C2=N/C(=C\c3ccccc3I)C(=O)O2)cc1,-8,-1,0,3
